Only a sample is shown.
aSyn UTR act: Activators via SNCA 5'UTR binding, MLPCN. AID 1814. alpha-synuclein 5'UTR reporter, activators screen. activity score, % (tested at 7.5 µM), hits read low. hit rate 7.1% among 300,000; in the data active = activity score below about -60%
The depositor's hits bear a star.

SMILES | aSyn UTR act
CSc1ccccc1NC(=O)CSCc1ccc(C)cc1 | -113*
COc1ccc2nc3ccccc3nc2c1 | -123*
CCc1cccc(NC(=O)c2sc3nc4n(c(=O)c3c2C)CCC4)c1 | -137*
O=C(COc1ccc(Cl)cc1Cl)NC(=O)N1CCCCC1 | -121*
O=C(Nc1nnc(-c2ccc(Cl)s2)o1)C1CCCCC1 | -63*
C/C(=N\NC(=O)c1ccc(Cl)cc1)c1ccccn1 | -63*
COc1cc(-c2noc(C)c2/C=C/c2ccc(OC(C)=O)cc2)cc(OC)c1OC | 95
O=C(/C=C/c1ccc(O)c(O)c1)c1ccccc1O | -293*
Cc1ccc(NC(=O)COC(=O)COc2ccc(Cl)cc2C)c([N+](=O)[O-])c1 | -65*
CCc1ccc(NC(=O)C2C3/C=C\CCCCC32)cc1 (centres undefined) | -165*
Cc1ccc(NC(=O)c2ccc(C(=O)c3ccccc3)cc2)nc1 | -109*
CN(Cc1cn[nH]c1-c1ccc(-c2ccccc2)cc1)CC1CCOCC1 | -93*
CNC[C@H](CC1CCCCC1)NC[C@H](Cc1ccccc1)NCCC12CC3CC(CC(C3)C1)C2 | 125
C/C(=N\NC(=O)c1c(Cl)cnn1C)c1ccc(NC(=O)c2ccc(Br)o2)cc1 | -116*
C/C(=N\NC(=O)COc1ccccc1-c1ccccc1)c1ccccn1 | 114
CN(C)c1cccc(C(=O)NNC(=S)NC2CCCC2)c1 | -64*
O=C(Nc1nc(-c2nc3ccccc3s2)cs1)c1ccco1 | -161*
CCOC(=O)c1ccc(NC(=O)CC2SCCNC2=O)cc1 (centres undefined) | -81*
CN(C)c1nc2ccc(OCCN3CCCCC3)cc2s1 | -71*
Cc1cccc2c1Sc1ccc(Cl)cc1CC2N1CCNCC1 (centres undefined) | 104
COC(=O)C1CCN(C(=O)CCCOc2ccccc2)CC1 | -83*
Cc1nc2sc(-c3ccccc3)cc2c(=O)n1-n1cccc1 | -189*
CNC(=O)c1c(NC(=O)c2cccc(C)c2)sc2c1CCC2 | -213*
Cc1ccnc(NC(=O)c2ccc(S(=O)(=O)N3CCC(C)CC3)cc2)c1 | -118*
C/C(=N/NC(=O)c1ccco1)c1ccc(NC(=O)c2ccc(Br)o2)cc1 | -82*
SMILES | aSyn UTR act
CCOC(=O)c1cnc(-n2nc(C)cc2C)nc1NNc1cc(-c2ccccc2)nc(C)n1 | 93
Nc1nc(Nc2ccccc2)sc1C(=O)c1ccccc1 | -121*
Nn1c(SCc2ccccc2F)nnc1-c1ccccn1 | -125*
Cc1ccc2nc3c(cc(C(N)=S)c(=N)n3CCCOC(C)C)c(=O)n2c1 | -64*
CCCOc1ccc(-c2nc(OC)c3ccccc3n2)cc1 | -85*
N/C(=N\OC(=O)COc1ccccc1Cl)c1ccc(Cl)cc1 | -90*
c1cncc(-c2csc(NCc3ccco3)n2)c1 | -92*
C=C1C(=O)O[C@@H]2[C@H]1[C@@H](OC(=O)/C(C)=C/C)C/C(C)=C\C(=O)/C=C(\C)[C@@H]2O | -311*
Oc1ccccc1/C=N/Nc1cccc2cccnc12 | -234*
O=C(Nc1nccs1)c1ccc2c(=O)n3c(nc2c1)CCCCC3 | -129*
O=C(Nc1ccc2nn(-c3ccccc3)nc2c1)c1ccco1 | -255*
O=C(Nc1ccccc1)c1ccc(CSc2ncccn2)cc1 | -95*
CCCOc1ccc(/C=N/Nc2ccccn2)cc1OC | -177*
Cc1cc(-c2nnc(SCC(=O)Nc3ccccn3)o2)no1 | -72*
N#C/C(=C\c1ccc(N2CCOCC2)o1)c1ccccc1 | -223*
CN(C)CCCN(C(=O)c1ccc(C(=O)c2ccccc2)cc1)c1nc2cc3c(cc2s1)OCO3 | 61
CCCOc1ccc(NC(=O)c2cc3cc(C)ccc3[nH]2)cc1 | -71*
O/N=C/c1cc(Br)ccc1OCc1ccc(F)cc1 | -79*
Cn1c(N/N=C/c2cc3ccccc3nc2Cl)nc2ccccc21 | -127*
COCCn1cnnc1SCC(=O)Nc1ccccc1C(=O)Nc1ccc2c(c1)OCO2 | -70*
CC(=O)c1ccc(NC(=O)Oc2ccccc2)cc1 | -63*
O=C(Nc1ccc(O)cc1)c1ccc(C(=O)c2ccccc2)o1 | -120*
O=C(Nc1ccccc1Cl)C1Cc2ccccc2O/C1=N\O (centres undefined) | -88*
CCOC(=O)c1c(C)[nH]c(N=Nc2ccc(C)cc2C)c1C | -106*
Cc1cccc(Nc2nnc(SCC3CCCCO3)s2)c1 (centres undefined) | -184*
SMILES | aSyn UTR act
O=C(Oc1ccccc1)N1CCN(c2ccccc2F)CC1 | -65*
O=C(NCCc1ccc(F)cc1)c1ccc2c(=O)n3c(nc2c1)CCC3 | -71*
O=C(Nc1csc([N+](=O)[O-])c1)Nc1ccccc1Cl | -89*
CCn1c(COc2ccccc2C)nc2ccccc21 | -131*
CCCC(=O)Nc1nc2c(s1)COc1ccccc1-2 | -134*
Cc1cc(C(=O)CSc2nc3ccccc3c(=O)[nH]2)c(C)n1C | -130*
CCOc1ccc(N/C=C/C(=O)c2ccccc2)c([N+](=O)[O-])c1 | 87
Nc1nonc1-n1nnc(C(=O)N/N=C/c2ccc(OCc3ccccc3F)cc2)c1CNc1ccccc1 | -75*
O=c1c2c3c(sc2nc2n1N=C(c1cccs1)CS2)CCCC3 | -166*
C#CCSc1nnc(-c2ccc(C)cc2)o1 | -164*
CSCC[C@@H](C(=O)Nc1ccc2c(c1)OCCO2)N1Cc2ccccc2C1=O | -85*
COC(=O)/C(=C/c1ccc2c(c1)c1ccccc1n2C)NC(=O)c1ccccc1 | -68*
O=c1c2ccc([N+](=O)[O-])cc2ncn1CCOc1ccccc1 | -69*
CCOc1ccc(-n2c(SCC(=O)Nc3ccc(Br)cc3)nc3n[nH]c(C)c3c2=N)cc1 | 82
CC1=NN(c2nc(-c3ccc(C)cc3)cs2)C(=O)C1N=Nc1ccc(C(N)=O)cc1 (centres undefined) | 86
Nc1ccccc1-c1nc2ccccc2s1 | -240*
CC(=O)c1ccc(OCc2cc(C(=O)N3CCC(Oc4ccccc4C)CC3)no2)cc1 | -182*
Cc1ccc(-c2cc(C(=O)NCC3CCCO3)no2)cc1 (centres undefined) | -76*
Cc1cc(N)n(-c2cc(C)c3ccccc3n2)n1 | -118*
CCS(=O)(=O)n1nc(-c2ccccc2)nc1NCc1ccco1 | -71*
CC(=O)c1cnc2cc(-c3cccc(Br)c3)nn2c1C | -213*
CC1=NN(C(N)=S)C(=O)C1N=Nc1ccc(Br)cc1 (centres undefined) | -115*
CNC(=O)c1ccsc1NC(=O)c1sc2ccccc2c1Cl | -168*
O=C(Nc1cccc(Cl)c1)ON=C1c2ccccc2-c2ccccc21 | -66*
COc1cc(NC(=O)c2ccc(Cl)cc2)c(OC)cc1NC(=O)CN1CCCCC1 | -68*
SMILES | aSyn UTR act
CSc1cccc(NC(=S)Nc2cc(C)ccc2C)c1 | -139*
O=C(Nc1nc2c(F)cccc2s1)c1ccc([N+](=O)[O-])o1 | -95*
C/C(=N\Nc1cc(N2CCOCC2)ncn1)c1cccc([N+](=O)[O-])c1 | -81*
Cc1ccc(C2=Nc3ccc(Br)cc3C(c3ccncc3)=NN2)cc1 | -70*
Cc1cc(C(=O)Cn2nnc3ccccc3c2=O)c(C)n1-c1ccccc1F | 54
C/C(=N\Nc1cc(Cl)nc(C)n1)c1ccccc1 | -142*
O=C(c1ccc(OC(F)(F)F)cc1)c1ncc[nH]1 | -83*
Cc1coc(C)c1C(=O)Nc1ccc2ccccc2c1 | -162*
Clc1ccc2nc(N3CCCCC3)sc2c1 | -148*
Cc1c(C(=O)N/N=C/c2ccc(N(C)C)cc2)[nH]c2ccc(Cl)cc12 | 73
CCOc1ccccc1-n1c(CN2CCN(C(=O)c3ccco3)CC2)nc2ccccc2c1=O | 111
CC(=O)Nc1ccc(S(=O)(=O)c2ccc([N+](=O)[O-])cc2)cc1 | -72*
Cc1cc(/C([O-])=C(/C(=S)Nc2ccc(F)cc2)[n+]2ccccc2)c(C)n1-c1ccc(F)cc1 | -121*
COc1cc2c(cc1NC(=O)COC(=O)[C@@H](NC(=O)c1ccccc1F)C(C)C)oc1ccccc12 | -85*
COc1ccc2nc(NC(=O)CSc3nnc(C)s3)sc2c1 | -78*
Fc1cnc(N2CCc3ccccc32)nc1N1CCc2ccccc21 | -82*
COc1ccc(NC(=O)CCSc2ccc(F)cc2)cc1 | -93*

From PubChem BioAssay
